# Assay: MRP1 drug-resistance reversers in H69AR cells – cell-based, doxorubicin co-treatment, pilot screen (AID 601)
# Conditions: H69AR cells + 2 uM doxorubicin, CellTiter-Glo, 72 h; measured here: viability with 2 uM doxorubicin; at 10 µM; stronger effect = lower value
row,SMILES,viability
1,CCCc1cc(C(=O)Nc2ccccc2SC)no1,84.4%
2,Cc1ccc(C(=O)OCC(=O)Nc2ccc3c(c2)OCO3)o1,95.3%
3,COC(=O)C(C#N)C(=C1C(=O)CC(C)(C)CC1=O)c1ccc(O)cc1 (stereo not given),95.6%
4,COC(=O)c1cc(OC)c(OC)cc1NC(=O)c1ccc(Br)o1,93%
5,COc1cccc(NC(=O)CSc2nnc(Cc3cccn3C)n2-c2ccc(F)cc2)c1,86.2%
6,CCOc1ccc(N(CC(=O)OC)S(=O)(=O)c2ccc(OC)c(OC)c2)cc1,99.4%
7,COC(=O)C1=C(C)NC(C)=C(C(=O)OC)C1C1CC=CCC1 (stereo not given),77.1%
8,CCCCCn1c(=O)[nH]c2cc(C(=O)NCCN3CCOCC3)ccc2c1=O,88.5%
9,COc1ccccc1OCC(=O)N1CCN(c2ccccc2OC)CC1,91.2%
10,COc1cccc(-c2nc(CS(=O)(=O)CC(=O)N3CCN(c4ccccn4)CC3)c(C)o2)c1,78.3%
11,CC1C(=O)C(C)C(c2cccs2)NC1c1cccs1 (stereo not given),100%
12,COc1ccc(N2C(=O)CCC(C(=O)N3CCCCC3)C2c2ccc(OC)c(OC)c2)cc1 (stereo not given),93.2%
13,COc1cccc(NC(=O)c2nc3nc(C)cc(C(F)F)n3n2)c1,86.8%
14,O=C(NCCN1CCOCC1)c1ccc2c(c1)N(Cc1ccccc1F)C(=O)CS2,100%
15,CCn1cc(C(=O)NCc2ccccc2OC)c(=O)c2cc(S(=O)(=O)N(C)C)ccc21,68.4%
16,CC1Cn2c(nnc2-c2ccc(F)cc2)S1 (stereo not given),95.2%
17,COc1ccc(NC(=O)CN(c2ccc(C(C)C)cc2)S(=O)(=O)c2c(C)noc2C)cc1OC,91.3%
18,Cc1cc(C)c(C(=O)Nc2ccc(S(=O)(=O)Nc3onc(C)c3C)cc2)c(C)c1,86.9%
19,COc1ccc(C2CC(c3ccco3)n3ncnc3N2)cc1 (stereo not given),98.6%
20,CCCCn1c(CN2CCN(c3ccccc3)CC2)nc2c1c(=O)n(C)c(=O)n2C,66.4%

row,SMILES,viability
1,Cc1ccccc1NC(=O)C1CCCN(S(=O)(=O)c2cnc[nH]2)C1 (stereo not given),91.2%
2,CCOC(=O)C1CCCN(C(=O)c2cn(C)c(=O)c3cc(OC)c(OC)cc23)C1 (stereo not given),101%
3,O=C(C1CCN(S(=O)(=O)c2cccc3cccnc23)CC1)N1CCN(C2CCCCC2)CC1,99.2%
4,Cc1nnc2n(-c3ccc(Cl)cc3)c(=O)c3c4c(sc3n12)CN(C)CC4,103%
5,COc1ccc(OC)c(NC(=O)c2nnn(Cc3ccc(Br)cc3F)c2N)c1,58.9%
6,CCCOc1ccc2ccccc2c1/C=N/n1cnnc1,69.2%
7,CCOC(=O)C(C)(C)Sc1nc2c(cnn2-c2ccc(Cl)cc2)c(=O)[nH]1,85.4%
8,Cc1cccc(N2C(=O)CC(N3CCN(c4cccc(C(F)(F)F)c4)CC3)C2=O)c1 (stereo not given),90.8%
9,CC(=O)N1c2c(cc(Br)cc2S(=O)(=O)N2CCN(c3ccccn3)CC2)CC1C (stereo not given),90.2%
10,O=C(O)c1ccc2c(c1)C(=O)N(c1ccc(Cl)cn1)C2=O,88.2%
11,CC(=O)c1sc(NC(=O)C2COc3ccccc3O2)nc1C (stereo not given),77.8%
12,COc1ccc(OC)c2[nH]c(=O)c(CCNC(=O)C(C)C)cc12,90.5%
13,COc1ccc(NC(=O)c2cc(C3CC3)on2)c(OC)c1,99.1%
14,Cc1noc(C(=O)Nc2ccc3c(c2)OCO3)c1Cl,97.2%
15,CCC(CC)C(=O)NCCc1cc2ccc(C)cc2[nH]c1=O,92.9%
16,CCCS(=O)(=O)N1CCN(C(=O)c2cccnc2)CC1,101%
17,CCCCn1c2c(c3ccccc31)CCc1nonc1-2,105%
18,COc1ccc(-c2[nH]c(-c3cccc(OC)c3)nc2SCC(=O)NCc2ccco2)cc1,73.4%
19,CC1=C(C(=O)OCc2ccccc2)C(c2ccco2)n2ncnc2N1 (stereo not given),88.7%
20,Cc1c(C)n(C)c2ccc(C(=O)NCc3cccs3)cc12,74.6%

# Reference: PubChem BioAssay
